Results filed as inconclusive are left out. The source made the active and inactive calls. Rule for the calls, unless noted: active = hit-call score of the fitted dose curve at least 0.9, where 1 is the maximum; inactive = score below 0.9.
Experiments:
TTR (gene 7276) = assay: CCTE_GLTED_hTTR_0.125uM: CCTE's human Transthyretin (hTTR) Inhibition Assay, with 0.125uM TTR, Great Lakes Toxicology and Ecology Division (GLTED) Lab (AID 2284431);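 note: hits lower the fluorescence signal relative to DMSO baseline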
Procedure, shortened: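 Cell-free displacement of ANSA probe from 0.125uM TTR after 2 h incubation with chemical. Fluorescence read at 380 nm excitation/475 nm emission; loss of signal relative to DMSO indicates T4-site displacement.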

[1] = CCTE_Deisenroth_5AR_NBTE_donor: CCTE's 5alpha-reductase NanoBRET Target Engagement Assay […], Deisenroth Lab (AID 2284319); details: actives raise or lower the signal
Procedure, shortened: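 HEK293T cells were reverse transfected with an SRD5A2-NanoLuc vector for 20 h, exposed to test chemical (8 points, 10 nM - 29.9 uM) for 3 h, then testosterone tracer for 2 h more. Donor luminescence (460 nm) was read; bidirectional fit versus DMSO.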

[2] = CCTE_Deisenroth_5AR_NBTE_acceptor: CCTE's 5alpha-reductase NanoBRET Target Engagement Assay - Autofluorescence Screen, Deisenroth Lab (AID 2284321); details: actives raise or lower the signal;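 note: compound fluorescence in the acceptor channel under 460 nm excitation flags autofluorescence artifacts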
Procedure, shortened: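 Autofluorescence counter-screen: chemicals at an assumed nominal 100 uM in DMSO were scanned in three independent runs with 460 nm excitation. Gain or loss of acceptor signal was fitted bidirectionally against DMSO.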

SRD5A2 (gene 6716) = assay: CCTE_Deisenroth_5AR_NBTE_ratio: CCTE's 5alpha-reductase NanoBRET Target Engagement Assay - Ratio, Deisenroth Lab (AID 2284322); details: actives raise or lower the signal
Procedure, shortened: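 HEK293T cells transiently expressing an SRD5A2-NanoLuc fusion (20 h post-transfection) were exposed to test chemical (10 nM - 29.9 uM, 8 points) for 3 h, then testosterone tracer for a further 2 h. Acceptor/donor BRET ratio was fitted bidirectionally against DMSO baseline.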

IYD (gene 389434) = assay: CCTE_GLTED_hIYD: CCTE's human Iodotyrosine Deiodinase (xIYD) Inhibition Assay, Great Lakes Toxicology and Ecology Division (GLTED) Lab (AID 2284317; active = hit-call score of the fitted dose curve at least 0.9, where 1 is the maximum;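 note: cell-free human IYD enzyme made in baculovirus insect cells; iodide freed from monoiodotyrosine measured by cerium arsenite color change at 420 nm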)
Procedure, shortened: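 In the IYD assay, iodide released from MIT by insect-cell-expressed human enzyme was quantified after 3 h via Sandell-Kolthoff rate at 420 nm, with plate-wise normalization to MNT and solvent controls.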

[3] = CCTE_Mundy_HCI_iCellGluta_NOG_NeuriteLength: CCTE's Neurite Outgrowth Assay in iCellGluta cells for Neurite Length, Mundy Lab (AID 2284318; active = hit-call score of the fitted dose curve at least 0.9, where 1 is the maximum)
Procedure, shortened: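 Automated high-content imaging of betaIII-tubulin (Alexa Fluor-488) and Hoechst-stained cells gave neurite length, normalized to the DMSO baseline.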

[4] = IUF_NPC1_cytotoxicity_72hr: Cytotoxicity Assessment at 72 hours in the Leibniz Research Institute for Environmental Medicine (IUF) Neural Progenitor Cell Proliferation Assay (NPC1) (AID 2284332; active = hit-call score of the fitted dose curve at least 0.9, where 1 is the maximum;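 note: rising LDH signal means more cytotoxicity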)
Procedure, shortened: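 Cytotoxicity by LDH membrane-integrity assay on medium supernatants, fluorescence via resazurin reduction, after 3-day single exposure of primary hNPC spheres at 37C, pH 7.2-7.6 with growth factors. Fitted upward against baseline.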

[5] = CCTE_Mundy_HCI_iCellGluta_NOG_NeuronCount: CCTE's Neurite Outgrowth Assay in iCellGluta cells for Neuron Count, Mundy Lab (AID 2284340; active = hit-call score of the fitted dose curve at least 0.9, where 1 is the maximum;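 note: cells fixed about 48 h after compound addition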)
Procedure, shortened: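 Neuron count read by automated high-content imaging of Hoechst 33342 and betaIII-tubulin/Alexa Fluor-488 labelling in human iPSC glutamatergic neurons. Activity fitted relative to DMSO.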

[6] = CCTE_Padilla_ZF_Score.General: CCTE's 144 Hour Post-fertilization zebrafish Assay Score for General Malformation, Padilla Lab (AID 2284411)
Procedure, shortened: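 Malformation, death and hatching were scored at 6 dpf by two blinded observers under a stereo microscope. Embryos were dosed singly from 6-8 hpf in sealed plates of 10% Hanks' at 26C and rinsed on 5 dpf; DMSO baseline.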

SERPINA7 (gene 6906) = assay: CCTE_GLTED_hTBG: CCTE's human Thyroxine-binding Globulin (TBG) Inhibition Assay, Great Lakes Toxicology and Ecology Division (GLTED) Lab (AID 2284343; active = hit-call score of the fitted dose curve at least 0.9, where 1 is the maximum;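 note: active chemicals lower fluorescence versus DMSO baseline by displacing probe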)
Procedure, shortened: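 Cell-free displacement of the fluorescent probe ANSA from human thyroxine-binding globulin after 2 h exposure. Read-out at ex 380/em 475 nm; DMSO baseline.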

[7] = CCTE_Deisenroth_H295R-HTRF_384WELL_ESTRADIOL: CCTE's H295R-HTRF Assay Evaluation of Estradiol Concentration, Deisenroth Lab (AID 2284361); details: actives raise or lower the signal
Procedure, shortened: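 Estradiol secreted into medium by H295R adrenocortical cells, quantified by HTRF after 48 h dosing over a nine-point 0.001 - 100 uM final range; gain or loss versus DMSO. Parallel ATP-luminescence viability readout; n=5 experiments.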

[8] = CCTE_Deisenroth_H295R-HTRF_384WELL_TESTOSTERONE: CCTE's H295R-HTRF Assay Evaluation of Testosterone Concentration, Deisenroth Lab (AID 2284373); details: actives raise or lower the signal
Procedure, shortened: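 H295R cells were acclimated 24 h, then exposed 48 h to nine concentrations (0.001–100 uM final) in technical triplicate, n=5. Testosterone in conditioned medium was measured by HTRF (em 620/665 nm). Fitting was bidirectional versus DMSO; CellTiter-Glo viability ran on the same plates.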

[9] = CCTE_Deisenroth_H295R-HTRF_384WELL_CTOX: Cytotoxicity Assessment in CCTE's H295R-HTRF Assay, Deisenroth Lab (AID 2284380; active = hit-call score of the fitted dose curve at least 0.9, where 1 is the maximum)
Procedure, shortened: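 Luminescent ATP viability readout (CellTiter-Glo 2.0), multiplexed on plates used for hormone sampling, after 48 h chemical exposure. Human H295R cells; final concentrations 0.001–100 uM in nine steps, technical triplicates, five experiments; DMSO baseline.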

SMILES: CC(C)=CCCC(C)=CCCC(C)=CCO
- AC50 (TTR (gene 7276)): 19.9 µM (active)

SMILES: CCCCCC(CO)CCC (configuration not stated)
- outcome [1]: inactive
- outcome [2]: inactive
- outcome (SRD5A2 (gene 6716)): inactive

SMILES: CCCCCCCCCCCCCCCC(=O)OC[C@H](O)[C@H]1OC(=O)C(O)=C1O
- AC50 (IYD (gene 389434)): 25.6 µM (active)
- outcome [1]: inactive
- outcome [2]: inactive
- outcome (SRD5A2 (gene 6716)): inactive

SMILES: CSc1nc(NC2CC2)nc(NC(C)(C)C)n1
- AC50 (TTR (gene 7276)): 10.8 µM (active)

SMILES: N#Cc1ccc(CC(=NNC(=O)Nc2ccc(OC(F)(F)F)cc2)c2cccc(C(F)(F)F)c2)cc1
- outcome [3]: inactive
- outcome [4]: inactive
- outcome [5]: inactive

SMILES: O=C1OC2(c3cc(Br)c(O)c(Br)c3Oc3c2cc(Br)c(O)c3Br)c2c(Cl)c(Cl)c(Cl)c(Cl)c21
- AC50 (IYD (gene 389434)): 23.7 µM (active)

SMILES: CCn1c2ccccc2c2cc(N)ccc21
- outcome [6]: inactive

SMILES: O=c1cc(-c2ccccc2)oc2cc(O)cc(O)c12
- AC50 (TTR (gene 7276)): 0.06 µM (active)

SMILES: CC(C)c1ccc(C(C)C)cc1
- outcome [6]: inactive

SMILES: O=C(Oc1ccccc1)c1ccc(O)cc1
- AC50 (SERPINA7 (gene 6906)): 12.6 µM (active)
- AC50 (TTR (gene 7276)): 0.326 µM (active)

SMILES: CCCCCCCCC=O
- outcome [6]: inactive

SMILES: CCN(CC)c1ccc(C(=C2C=CC(=[N+](CC)CC)C=C2)c2ccc(S(=O)(=O)O)cc2S(=O)(=O)[O-])cc1
- outcome [1]: inactive
- AC50 [2]: 13 µM (active)
- AC50 (SRD5A2 (gene 6716)): 3.22 µM (active)

SMILES: Cc1ccc(S)cc1
- AC50 (SERPINA7 (gene 6906)): 1.59 µM (active)

SMILES: c1ccc(CCCc2ccccn2)cc1
- AC50 (SERPINA7 (gene 6906)): 22.2 µM (active)

SMILES: BrC1CCC(Br)C(Br)CCC(Br)C(Br)CCC1Br (configuration not stated)
- outcome [1]: inactive
- outcome [2]: inactive
- outcome (SRD5A2 (gene 6716)): inactive

SMILES: O=C1c2ccccc2C(=O)N1SC1CCCCC1
- AC50 (SERPINA7 (gene 6906)): 29.4 µM (active)

SMILES: CCCCC(CC)COCCC#N (configuration not stated)
- outcome [6]: inactive

SMILES: C#C[C@]1(O)CC[C@H]2[C@@H]3CCC4=Cc5oncc5C[C@]4(C)[C@H]3CC[C@@]21C
- AC50 [7]: 38.2 µM (active)
- AC50 [8]: 0.362 µM (active)
- outcome [9]: inactive

— PubChem BioAssay (EPA / NIEHS)
